MITF inh = blocks human microphthalmia-associated transcription factor | O75030 | AlphaScreen MITF homodimerization, bead proximity signal | inhibition, % at 2.6 µM | actives 0.91% (n = 650,000) | AID 1259374; in the data active means inhibition above about 50%;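 further: 0% = vehicle wells with protein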
TEAD-YAP inh = TEAD-YAP interaction inhibition | HEK-TIYL cells, TEAD-Gal4/YAP UAS-luciferase luminescence | inhibition, % at 9.12 µM | actives 1.4% (n = 640,000); in the data active means inhibition above about 32%;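 further: 0% = median of test compound wells and 100% = reference inhibitor wells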
GPR151 ag = human GPR151 activation | actives 1% (n = 650,000) | Q8TDV0 | AID 1508602 | PathHunter beta-arrestin GPR151 cells, luminescence | activation, % at 11.2 µM; in the data active means activation above about 4.9%;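 further: 0% = median of compound wells and 100% = cells with positive control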
FBW7 act = activators of human E3 ligase FBW7; Q969H0; AlphaScreen FBW7–phospho-cyclin E peptide binding, activator screen; normalized activity (activation), % at 26.1 µM; actives 0.13% (n = 650,000); AID 1259310; in the data active means normalized activity above about 1.9%;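 further: purified mutant Fbw7 with reduced substrate affinity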
Target sequence (Q969H0 whole entry, looked up): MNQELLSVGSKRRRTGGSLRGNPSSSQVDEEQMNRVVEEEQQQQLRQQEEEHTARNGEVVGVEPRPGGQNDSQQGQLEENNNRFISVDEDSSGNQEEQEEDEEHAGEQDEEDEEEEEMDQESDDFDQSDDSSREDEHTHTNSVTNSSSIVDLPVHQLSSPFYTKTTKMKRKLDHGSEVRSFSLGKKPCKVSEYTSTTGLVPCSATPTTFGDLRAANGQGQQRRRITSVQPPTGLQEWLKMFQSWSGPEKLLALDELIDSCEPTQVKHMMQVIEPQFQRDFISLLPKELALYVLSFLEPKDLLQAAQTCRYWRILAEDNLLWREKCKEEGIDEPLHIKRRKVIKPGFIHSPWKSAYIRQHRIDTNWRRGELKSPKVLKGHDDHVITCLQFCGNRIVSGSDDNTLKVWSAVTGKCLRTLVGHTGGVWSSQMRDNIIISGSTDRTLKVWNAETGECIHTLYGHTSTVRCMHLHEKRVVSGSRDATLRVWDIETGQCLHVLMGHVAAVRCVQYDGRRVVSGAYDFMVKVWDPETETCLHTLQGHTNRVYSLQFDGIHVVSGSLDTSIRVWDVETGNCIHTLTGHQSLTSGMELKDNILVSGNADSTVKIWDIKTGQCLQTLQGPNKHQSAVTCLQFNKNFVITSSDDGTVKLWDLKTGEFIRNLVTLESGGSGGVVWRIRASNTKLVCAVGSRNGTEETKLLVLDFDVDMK
GPR151 conf act = human GPR151 activation, confirmation screen; 6,700 tested, under 10 active; activation, % at 11.2 µM; shares compounds with GPR151 ag; AID 1508609; GPR151 PathHunter beta-arrestin cells, luminescence, 90 min; % of EA-reagent control over plate median;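 active means mean percent activation across replicates above the confirmation screen cutoff of 4.91%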
GPR119 counter = GPR119 activation, counter-screen for GPR151 activators; shares compounds with GPR151 ag; GPR119 PathHunter beta-arrestin cells, luminescence, 90 min; 0 = compound-well median, 100 = enzyme-acceptor control; activation, % at 11.2 µM; actives 0.3% (n = 6,700);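 active means mean percent activation in the counterscreen above 29.09%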;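 further: counterscreen on off-target GPR119 to flag nonselective hits from the GPR151 activator screen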
Numbers without * were called inactive; / = no result shown; ! = a repeat was not active. Sampled rows, rich in hits. Any-hit rate of the full collection: about 3.5%.

SMILES	MITF inh	TEAD-YAP inh	GPR151 ag	FBW7 act	GPR151 conf act	GPR119 counter
CCOC(=O)C1=C(C)N=c2s/c(=C\c3ccc(-c4ccc(C(=O)O)cc4)o3)c(=O)n2C1c1ccccc1OC (stereo not drawn)	-12	0	2	0	/	/
CCCc1cc(C(N)=O)c(NC(=O)C2CCCO2)s1 (stereo not drawn)	21	-1	10*	0	1	14
Cc1oc(-c2ccccc2Cl)nc1CSCC(=O)NC(C)(C)C	5	-23	5.2*	0	1	-1
COc1ccc(OC)c(CN2CCN(c3ccccn3)CC2)c1	47	-5	-1	0	/	/
COc1ccc(NC(C)C(=O)N/N=C/c2ccccc2Cl)cc1 (stereo not drawn)	17	6	7.3*	0	0	-7
Cc1ccc(-n2ncc3c(SCC(=O)NC(C)(C)C)ncnc32)c(C)c1	-6	4	7.2*	0	0	-4
O=C(Nc1c(F)cccc1F)c1ccc(Cl)cc1	3	-1	7.7*	0	-1	-1
CC1CCN(c2ccc(C(=O)N3CCOCC3)cc2[N+](=O)[O-])CC1	-5	-14	5.2*	0	-1	-18
Cc1ccc2nc(SCCOc3ccc(C(C)(C)C)cc3)[nH]c2c1	16	-2	-1	0	/	/
CCOc1ccc(S(=O)(=O)Nc2ccc3oc(C)c(C(=O)OC)c3c2)cc1	19	63*	8.9*	0	0	16
CC1(C)NC(=O)N(CC(=O)Nc2ccc(C#N)cc2)C1=O	3	10	-2	0	/	/
COc1ccc(Cc2nc(SCC(=O)Nc3cccc(C(=O)OC(C)C)c3)n[nH]2)cc1	9	-2	5.8*	0	0	1
CCOC(=O)C(C)NC(=O)CCc1nnc2ccc(N3CCC(C)CC3)nn12 (stereo not drawn)	4	3	5.4*	0	0	-3
O=C(Nc1nc2ccc3ccccc3c2s1)c1ccc(Br)cc1	-12	2	0	0	/	/
CCCOC(=O)c1cccc(NC(=O)CN2C(=O)c3ccccc3C2=O)c1	6	2	1	0	/	/
CC(=O)c1ccc(NC(=O)/C(=C\c2cccc([N+](=O)[O-])c2)NC(=O)c2ccccc2Cl)cc1	-12	0	1	0	/	/
CCC(C)NC(=O)c1ccc2nc(NC(=O)c3ccc([N+](=O)[O-])cc3)sc2c1 (stereo not drawn)	13	3	8.8*	0	0	1
Cn1cc(CNC(=O)c2cccc(OC3CCN(C(=O)C4CC4)CC3)c2)cn1	0	0	1	0	/	/
COc1ccc(Nc2nc(N3CCN(C)CC3)c3ccccc3n2)cc1	4	2	9.5*	0	1	-3
CCCNc1nccn2c(-c3cnc(OC)nc3OC)cnc12	4	-28	0	0	/	/
CCSC1=C(C#N)C(c2ccc3c(c2)OCO3)C2=C(CCCC2=O)N1 (stereo not drawn)	16	7	5.5*	0	1	0
O=C(NCC(=O)N1CCN(c2ccccc2)CC1)c1c(F)cccc1F	-3	-9	6.0*	0	1	9
Oc1ccc(O)cc1	-4	-27	5.1*!	0	0	-7
COc1cccc(-c2ccc(C(=O)NCCNC(C)=O)c(N3CCOCC3)n2)c1	-2	-14	1	0	/	/
CCOc1ccc(CN2C(=O)CCC2(C)C(=O)NC2CCCCC2)cc1 (stereo not drawn)	-8	-7	0	0	/	/
SMILES	MITF inh	TEAD-YAP inh	GPR151 ag	FBW7 act	GPR151 conf act	GPR119 counter
Cc1ccc(OCCN2CCNCC2)c(Br)c1	47	1	-1	0	/	/
CN1CCN(c2cc(-c3cncc(-c4cccs4)c3)nc(-c3ccccc3)n2)CC1	12	0	-1	0	/	/
CN(Cc1ccccc1)C1(O)C(=O)Nc2ccc([N+](=O)[O-])cc21 (stereo not drawn)	-4	5	12*	0	-1	10
CC(=O)Nc1ccc(NS(=O)(=O)c2c(C)cc(C)cc2C)cc1	7	1	1	0	/	/
O=C1NC2(CCN(Cc3ccc(F)c(F)c3)CC2)Oc2ccccc21	2	-1	1	0	/	/
CCOc1ccc(C(=O)Nc2nc3c(ccc4ccccc43)s2)cc1	5	0	5.5*	0	-1	-3
O=C1N/C(=C/c2cccc(C(F)(F)F)c2)C(=O)N1Cc1ccc(F)cc1	7	13	1	0	/	/
O=C1CC(c2cc3c(cc2[N+](=O)[O-])OCO3)c2ccc3ccccc3c2N1 (stereo not drawn)	0	-1	12*	0	1	0
Cc1cc(C)c(S(=O)(=O)Nc2ccc(O)c(C(=O)O)c2)cc1C	1	0	10*	0	1	-2
CC(=O)c1ccc(-c2cc(F)cc3c2OC(CNC(=O)CN(C)C)C3)s1 (stereo not drawn)	2	4	5.6*	0	-1	2
O=C(N/N=C/c1cccc(O)c1)c1ccc(Br)o1	-1	-25	8.3*	0	-4	-31
O=C(Nc1ccc(Br)cc1)c1cccc(S(=O)(=O)Nc2ccc(F)cc2)c1	4	10	-1	0	/	/
COC(=O)NCC12CC3CC(CC(C3)C1)C2	10	6	8.9*	0	1	-5
CCC(Oc1ccccc1)C(=O)Nc1sc2c(c1C(=O)OC(C)C)CCCC2 (stereo not drawn)	2	10	-1	0	/	/
COc1cc2nc(Nc3ccncc3)nc(Nc3ccc(N4CCOCC4)cc3)c2cc1OC	18	-7	6.6*	0	0	-2
CC(C)(C)OC(=O)N[C@H]1CCC[C@@H](NC(=O)c2cccc(-n3cc(NC(=O)Cc4ccccc4)cn3)c2)C1	1	-1	5.4*	0	0	-10
c1ccc2c(c1)CCN(CCCNc1nc3ccccc3n3nnnc13)C2	1	-9	6.7*	0	0	-7
Nc1nc(NCc2nc3ccccc3[nH]2)cc(Nc2cnccn2)n1	7	-1	0	0	/	/
CCOC1OC(=O)C(Cl)=C1Nc1cccc(C)c1 (stereo not drawn)	-1	6	5.0*	0	0	3
CCN(CC)CCNC(=O)c1nn(-c2cccc(OC)c2)c(=O)c2ccccc12	4	0	0	0	/	/
Cc1ncc(CO)c(/C=N/Nc2cccc(Cl)n2)c1O	6	-13	1	0	/	/
CC(NCCN(C)C)C(=O)NCc1ccco1 (stereo not drawn)	-1	-2	1	0	/	/
Cc1nn(Cc2ccccc2)c(Cl)c1/C=N/Nc1ccc(S(N)(=O)=O)cc1[N+](=O)[O-]	9	10	5.2*	0	1	3
CC(=O)NS(=O)(=O)c1ccc(NC(=O)COc2ccc([N+](=O)[O-])cc2)cc1	0	14	6.1*	0	0	1
CCC(=O)NCC1Cc2cc(-c3ccc(C(C)=O)s3)cc(Cl)c2O1 (stereo not drawn)	16	-19	0	0	/	/
CN1CCN(C(=O)/C=C/c2c(Cl)cccc2Cl)CC1	6	3	7.2*	0	0	5
COc1ccc(-c2nnc3sc(NC(=O)c4ccccc4C)nn23)cc1OC	0	-2	8.8*	0	0	1
COc1ccccc1CNS(=O)(=O)c1ccc2c(c1)oc(=O)n2C	18	2	5.9*	0	-1	-9

Source: PubChem BioAssay (The Scripps Research Institute Molecular Screening Center)
